The record followed here is PubChem BioAssay AID1719 (National Center for Advancing Translational Sciences (NCATS), 2009).

The structures appear in SMILES notation. This is one part of the list. Results filed as inconclusive are left out. Activity calls are given as the source filed them.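 How the source made its calls: active means compounds whose electron micrographs showed tau fibrils broken into shorter filaments or fragments, graded high on fibril breakup; inconclusive means micrographs gave an unclear fibril picture; inactive means the rest.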

The test deals with Microtubule-associated protein tau (Homo sapiens) (UniProt P10636). Put plainly: Transmission Electron Microscopy Assay for Inhibitors of Tau Fibrillization. Conditions: recombinant tau K18 P301L (four-repeat tau fragment) fibrillization, TEM grading; active compounds read high. The text has this: NIH Molecular Libraries Probe Production Network [MLPCN] NIH Chemical Genomics Center [NCGC] MLPCN Grant: X01 MH083262-01 Assay Provider: Carlo Ballatore, University of Pennsylvania NCGC Assay Overview: The microtubule-associated protein tau is an abundant protein in the axons of neurons that stabilizes microtubules. With its ability to modulate microtubule dynamics, tau contributes directly or indirectly, to key structural and regulatory cellular functions. Particularly important is the influence tau exerts on axonal transport, which allows signaling molecules, trophic factors and other essential cellular constituents to travel along the axons. Under pathological conditions, tau becomes sequestered into insoluble aggregates called neurofibrillary tangles. This phenomenon is believed to have pathological consequences by promoting axonal transport deficits that ultimately lead to synaptic dysfunction and neuronal loss. The ability of compounds to block tau fibrillization was visualized using transmission electron microscopy (TEM). Samples from the tau ThT confirmation assay treated with 100 uM compound (AID 1558) were centrifuged and imaged using TEM. […]
Microtubule-associated protein tau (Homo sapiens), sequence (P10636 561-689 P618L limits assumed): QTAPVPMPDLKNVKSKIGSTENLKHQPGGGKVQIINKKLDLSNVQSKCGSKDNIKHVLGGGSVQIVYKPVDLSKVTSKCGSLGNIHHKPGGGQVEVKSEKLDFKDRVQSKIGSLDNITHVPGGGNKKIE
For the compound `CCN(CC)c1ccc2oc(=O)c(C)nc2c1`, the fibril grade (0 = clumped fibrils, 4 = only tiny pieces) was 4 (active).
